Where “and” joins values, the source holds several entries; their conditions need not be identical. Identical values can stand only once. About 83,000 compounds went through this panel and 20% of them were active in at least one assay; those are over-represented in the sample as a whole.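 Step 1: grow cells in 96-well plates. Step 2: add test compound at a single concentration. Step 3: incubate 48 h. Step 4: record percent growth.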 Unmarked numbers belong to inactive results. Calls of active or inactive are those of the source. The calls were made as follows: active = growth percent below 10; inactive = the rest.

The subject of the first assay is HCC-2998 colon. Put plainly: NCI-60 one-dose screen, 48 h (100 = growth as untreated, 0 = no growth, -100 = all killed). The note with it: 10 µM unless noted.
For the compound `S=c1nc(CS)[nH]c2ccccc12`, the growth is 110%.

Take `O=C(CC1(O)C(=O)Nc2ccc(Br)cc21)c1ccc(Cl)cc1` (stereo not drawn): the growth was 104%.

Regarding `Clc1ccc(/C=N\N2CCCCCC2)cc1`, the growth was 97.4%.

Consider `COc1ccc(Nc2ncnc3ccc(-c4cncc(NS(C)(=O)=O)c4)cc23)cc1Cl`, for which the growth was 49.3%.

As to `O=C(c1cccc(Br)c1)N1CCN(c2ccnc3cc(Cl)ccc23)CC1`, the growth is 109%.

In the case of `CCCn1nc(C(=O)N2CCCCC2)c2c1CCC(N1CCC(c3ccncc3)CC1)C2` (stereo not drawn), the growth is 109%.

`O=C(Nc1cc(C(F)(F)F)cc(C(F)(F)F)c1)c1cc(Cl)ccc1O`: the growth is -25.4% (active) and 4.04% (active).

Take `Cc1cnc(C(=O)NNc2nc3sc4c(c3c(=O)[nH]2)C(C)CCC4)cn1` (stereo not drawn): the growth was 11.1%.

In the case of `CN1CCN(CCNC(=O)c2cccc(CN3c4cccc5c4C(=Cc4cccnc43)N(C)C5=O)c2)CC1`, the growth is 39.8%.

With `CCNC(=O)Oc1ccc(/C(=C(/C)Cc2ccc(OC)cc2)c2ccc(OCCN(CC)CC)cc2)cc1`, the growth was 59.7%.

As to `COc1c(NC=O)c2c(c([N+](=O)[O-])c1OC)C(=O)OC2`, the growth was 105% and 89.9%.

In the case of `COc1cc(/C=C2\C(=O)N(CCCCn3c4ccccc4c(=O)c4ccccc43)c3ccccc32)cc(OC)c1O`, the growth is 92.4%.

As to `Cc1c(O)c(O)cc2c3c(oc12)CC(c1ccc2c(c1)OCO2)CC3=O` (stereo not drawn), the growth is 101%.

As to `CC(=NCc1ccccc1)c1ccc(O)cc1O`, the growth was 92.5%.

For `COc1ccc(CCNC(=O)COc2cc3c(Nc4ccc(F)c(Cl)c4)ncnc3cc2OC)cc1OC`, the growth is 101%.

`COc1cccc(NC(=O)c2sc3nc(C)c(C(O)c4ccccc4)cc3c2N)c1` (stereo not drawn): the growth was 9.98% (active).

With `Cc1cc2nc(C(Cl)Cl)nc(-c3ccc(Cl)cc3)n2n1`, the growth was -77% (active).

As to `Nc1ccc(S(=O)(=O)c2ccc(N)cc2)cc1`, the growth is 98% and 108%.

In the case of `CCCCCO/N=C\c1c2c(O)c3c(O)c(C)c4c(c3c1O)C(=O)C(C)(O/C=C\C(OC)C(C)C(OC(C)=O)C(C)C(O)C(C)C(O)C(C)/C=C\C=C(\C)C(=O)N2)O4` (stereo not drawn), the growth was 6.51% (active).

On to `COc1ccc(-c2nc(Cl)c3c(C)nn(-c4ccc(F)cc4)c3n2)cc1`, for which the growth is 103%.

`COc1ccc(Oc2nc(Nc3ccc(N4CCOCC4)cc3)ncc2NC(=O)c2cccc(C(F)(F)F)c2)cc1`: the growth was 75.9%.

As for `O=C1C=CC(=O)N1c1ccc2ccccc2c1`, the growth is 100% and 106%.

In the case of `CN(C)C1CCN(C(=O)c2ccc(NC(=O)Nc3ccc(-c4nc(N5CCOCC5)c5cccn5n4)cc3)cc2)CC1`, the growth was 3.23% (active).

On to `O=C(Cc1ccc(F)cc1)c1ccccc1`, for which the growth was 106%.

Regarding `Cc1ccc(C(=O)c2ccc(CC(=O)N=Nc3c(O)[nH]c4ccc(OC(F)(F)F)cc34)n2C)cc1`, the growth is 119%.

As for `O=C(NNc1ccccc1)C1CCCN1` (stereo not drawn), the growth was 82.2%.

Regarding `O=C(/C=C/c1ccc(F)cc1)Nc1ncc(Cc2ccc(F)cc2)s1`, the growth was 26.5%.

As for `O=C1/C(=C/c2ccccc2[N+](=O)[O-])Cc2ccccc21`, the growth was 85% and 106%.

In the case of `CCCO/N=C/c1ccccn1`, the growth was 110% and 105%.

For `COc1cc2nc3cc([N+](=O)[O-])ccc3c(NCCNCC(C)(C)O)c2cc1OC`, the growth was -53.3% (active).

In the case of `Cc1ccc(-c2nc(SCC(=O)c3ccc(C#N)cc3)[nH]c(=O)c2C#N)cc1`, the growth was 107%.

As to `COc1ccc(/C=C/C(=O)c2cc3c(N)c(C(=O)Nc4ccccc4)sc3nc2C)cc1`, the growth was 11.7%.

For the compound `CC1(C)C(N)=Nc2cc(OCCCN3Cc4ccc(OCCc5cn(CC(=O)N6CCC(CCN7CCCC7)CC6)nn5)cc4C3)c(OCC3CC3)cc21`, the growth was 122%.

`CCCN1C(=O)/C(=c2\sc3n(c2=O)NC2C(N=3)N(CC)C(=O)N2CC)c2ccccc21` (stereo not drawn): the growth was 30.4%.

Take `c1cc(NCCCCN2CCOCC2)c2ccc3c(ccc4c(NCCN5CCOCC5)ccnc43)c2n1`: the growth is 87.8%.

For the compound `Clc1cccc(Nc2ncnc3ccc(-c4cncc(-n5cnnn5)c4)cc23)c1`, the growth is 93.6%.

For `COc1ccc2c(c1)c(-c1nc(-c3c[nH]c4c(Cl)nccc34)cs1)cn2C`, the growth is 74.6%.

Take `C=CCOc1ccc(/C=C2\SC(=S)N(CCc3ccc(O)cc3)C2=O)cc1`: the growth was 114%.

In the case of `CCOc1ccc(C(=O)Cc2ccccc2)cc1`, the growth is 106% and 98.2%.

The subject of the next assay is KM12 colon. The assay is described as above. Particulars: 10 µM unless noted.
Turning to `S=c1nc(CS)[nH]c2ccccc12`, the growth is 100%.

`O=C(CC1(O)C(=O)Nc2ccc(Br)cc21)c1ccc(Cl)cc1` (stereo not drawn): the growth is 99.5%.

For `Clc1ccc(/C=N\N2CCCCCC2)cc1`, the growth was 107%.

For `COc1ccc(Nc2ncnc3ccc(-c4cncc(NS(C)(=O)=O)c4)cc23)cc1Cl`, the growth is 61%.

In the case of `O=C(c1cccc(Br)c1)N1CCN(c2ccnc3cc(Cl)ccc23)CC1`, the growth was 96.4%.

Turning to `CCCn1nc(C(=O)N2CCCCC2)c2c1CCC(N1CCC(c3ccncc3)CC1)C2` (stereo not drawn), the growth is 103%.

`O=C(Nc1cc(C(F)(F)F)cc(C(F)(F)F)c1)c1cc(Cl)ccc1O`: the growth was -24.3% (active) and -33% (active).

For the compound `Cc1cnc(C(=O)NNc2nc3sc4c(c3c(=O)[nH]2)C(C)CCC4)cn1` (stereo not drawn), the growth is 17.5%.

In the case of `CN1CCN(CCNC(=O)c2cccc(CN3c4cccc5c4C(=Cc4cccnc43)N(C)C5=O)c2)CC1`, the growth was 44.6%.

`CCNC(=O)Oc1ccc(/C(=C(/C)Cc2ccc(OC)cc2)c2ccc(OCCN(CC)CC)cc2)cc1`: the growth was 62.2%.

As for `COc1c(NC=O)c2c(c([N+](=O)[O-])c1OC)C(=O)OC2`, the growth was 109% and 102%.

For `COc1cc(/C=C2\C(=O)N(CCCCn3c4ccccc4c(=O)c4ccccc43)c3ccccc32)cc(OC)c1O`, the growth is 58.4%.

With `Cc1c(O)c(O)cc2c3c(oc12)CC(c1ccc2c(c1)OCO2)CC3=O` (stereo not drawn), the growth is 90.9%.

Take `CC(=NCc1ccccc1)c1ccc(O)cc1O`: the growth was 104%.

For `COc1ccc(CCNC(=O)COc2cc3c(Nc4ccc(F)c(Cl)c4)ncnc3cc2OC)cc1OC`, the growth was 96.9%.

With `COc1cccc(NC(=O)c2sc3nc(C)c(C(O)c4ccccc4)cc3c2N)c1` (stereo not drawn), the growth was 18%.

As for `Cc1cc2nc(C(Cl)Cl)nc(-c3ccc(Cl)cc3)n2n1`, the growth was -27.2% (active).

As for `Nc1ccc(S(=O)(=O)c2ccc(N)cc2)cc1`, the growth is 106% and 109%.

For `CCCCCO/N=C\c1c2c(O)c3c(O)c(C)c4c(c3c1O)C(=O)C(C)(O/C=C\C(OC)C(C)C(OC(C)=O)C(C)C(O)C(C)C(O)C(C)/C=C\C=C(\C)C(=O)N2)O4` (stereo not drawn), the growth was 17.3%.

`COc1ccc(-c2nc(Cl)c3c(C)nn(-c4ccc(F)cc4)c3n2)cc1`: the growth was 104%.

As for `COc1ccc(Oc2nc(Nc3ccc(N4CCOCC4)cc3)ncc2NC(=O)c2cccc(C(F)(F)F)c2)cc1`, the growth was 59.3%.

Regarding `O=C1C=CC(=O)N1c1ccc2ccccc2c1`, the growth was 103% and 104%.

As to `CN(C)C1CCN(C(=O)c2ccc(NC(=O)Nc3ccc(-c4nc(N5CCOCC5)c5cccn5n4)cc3)cc2)CC1`, the growth is 5.54% (active).

On to `O=C(Cc1ccc(F)cc1)c1ccccc1`, for which the growth is 111%.

With `Cc1ccc(C(=O)c2ccc(CC(=O)N=Nc3c(O)[nH]c4ccc(OC(F)(F)F)cc34)n2C)cc1`, the growth was 94%.

Regarding `O=C(NNc1ccccc1)C1CCCN1` (stereo not drawn), the growth was 31.9%.

With `O=C(/C=C/c1ccc(F)cc1)Nc1ncc(Cc2ccc(F)cc2)s1`, the growth was 20.9%.

As for `O=C1/C(=C/c2ccccc2[N+](=O)[O-])Cc2ccccc21`, the growth is 52% and 32.2%.

Regarding `CCCO/N=C/c1ccccn1`, the growth was 101% and 103%.

For the compound `COc1cc2nc3cc([N+](=O)[O-])ccc3c(NCCNCC(C)(C)O)c2cc1OC`, the growth was -7.24% (active).

In the case of `Cc1ccc(-c2nc(SCC(=O)c3ccc(C#N)cc3)[nH]c(=O)c2C#N)cc1`, the growth is 93.6%.

With `COc1ccc(/C=C/C(=O)c2cc3c(N)c(C(=O)Nc4ccccc4)sc3nc2C)cc1`, the growth is 6.61% (active).

For the compound `CC1(C)C(N)=Nc2cc(OCCCN3Cc4ccc(OCCc5cn(CC(=O)N6CCC(CCN7CCCC7)CC6)nn5)cc4C3)c(OCC3CC3)cc21`, the growth is 107%.

Consider `CCCN1C(=O)/C(=c2\sc3n(c2=O)NC2C(N=3)N(CC)C(=O)N2CC)c2ccccc21` (stereo not drawn), for which the growth is 30.3%.

Consider `c1cc(NCCCCN2CCOCC2)c2ccc3c(ccc4c(NCCN5CCOCC5)ccnc43)c2n1`, for which the growth was 92.1%.

On to `Clc1cccc(Nc2ncnc3ccc(-c4cncc(-n5cnnn5)c4)cc23)c1`, for which the growth was 91.4%.

For `COc1ccc2c(c1)c(-c1nc(-c3c[nH]c4c(Cl)nccc34)cs1)cn2C`, the growth was 30.8%.

For `C=CCOc1ccc(/C=C2\SC(=S)N(CCc3ccc(O)cc3)C2=O)cc1`, the growth is 91.5%.

In the case of `CCOc1ccc(C(=O)Cc2ccccc2)cc1`, the growth was 116% and 110%.
